Screening data (PubChem BioAssay)
Shown are actives, neighbours in structure and some others; about 6.7% of the full set was active somewhere.
C diff HTS: C. difficile growth inhibition; Clostridium difficile clinical isolate growth, OD600, 24 h; active compounds read low; growth activity, negative = inhibition, % at 16 µg/mL (by protocol); 86,000 compounds, 0.25% hits;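 active means mean growth activity at or below -80% and every replicate also at or below -80%; inconclusive means mean at or below -80% but some replicate above -80%; inactive means mean growth activity above -80%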;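 further: 0% = DMSO wells and -100% = levofloxacin 16 µg/mL wells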
Pf Dd2 inh: blocks growth of Plasmodium falciparum Dd2 parasites | P. falciparum Dd2 growth, SYBR Green, 72 h; active compounds read low | activity change, % at 10 µM | 94,000 compounds, 2.3% hits; in the data active means activity change below about -80%; inconclusive means no clear call, values can overlap the other calls
Tcruzi prolif: T. cruzi proliferation inhibition; T. cruzi beta-gal in NIH3T3, GalScreen luminescence, 90 h; inhibition, % at 8.34 µM; 77,000 compounds, 5.9% hits; AID 624255;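 active means mean inhibition above about 93%, with at least 55% of replicates each passing it, limit read from the data, passing the limit was not always enough; inconclusive means only one of those two conditions holds; inactive means neither condition holds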
The depositor's hits bear a star; ? = inconclusive; . = not tested or not shown; ! = not confirmed by another sample.

SMILES | C diff HTS | Pf Dd2 inh | Tcruzi prolif
C[C@H](CO)N1C[C@H](C)[C@@H](CN(C)C(=O)Nc2cccc3ccccc23)Oc2ccc(NC(=O)Nc3cccc4ccccc34)cc2CC1=O | 1.4 | -89.2* | .
O=C(c1ccc2c(c1)OCO2)N1CCCCN2[C@H](CO)[C@H](c3ccc(-c4ccccc4)cc3)[C@@H]2C1 | -3.7 | -49.2 | 56.6
CCCNC(=O)[C@H]1[C@H](CO)[C@H]2Cn3c(ccc(-c4cccc(OC)c4)c3=O)[C@H]2N1Cc1nccs1 | -5.1 | 4.1 | .
O=C(Nc1ccccc1)N1C[C@@H]2N[C@H](C1)[C@@H]2c1ccc(/C=C/c2ccccc2)cc1 | -96.9* | -89.4* | .
CO[C@@H]1CN(C)C(=O)c2ccc(NC(=O)NC(C)C)cc2OC[C@H](C)N(Cc2ccccn2)C[C@@H]1C | . | -15.7 | 34.5
CCC(=O)N1CC2(C1)CN(Cc1cccc(Cl)c1)[C@H](CO)c1c2c2ccc(OC)cc2n1C | 14.3 | -92.1* | .
C[C@@H]1CN([C@@H](C)CO)C(=O)Cc2cc(NS(=O)(=O)c3cccs3)ccc2O[C@H]1CN(C)Cc1ccc(Oc2ccccc2)cc1 | 36.3 | -69.6 | 22.8
O=C(C[C@H]1C[C@H]2c3cc(NC(=O)CC4CC4)ccc3O[C@H]2[C@@H](CO)O1)NCCN1CCCCC1 | -0.5 | 12.5 | -47.6
CCCN(C)C[C@H]1OCCCC[C@@H](C)Oc2ccc(NC(=O)Nc3ccc4c(c3)OCO4)cc2C(=O)N([C@H](C)CO)C[C@@H]1C | 4.7 | -86.4* | 79.5
O=C(CC1CC1)N1CC2(C1)[C@H](c1ccccc1)[C@H](CO)N2Cc1ccccn1 | 7.2 | 42.1 | .
C[C@@H]1CN([C@H](C)CO)C(=O)c2cccc(NC(=O)NC3CCCCC3)c2O[C@H]1CN(C)Cc1ccc(-c2ccccc2)cc1 | 9.6 | -1.8 | 81.0
CN1c2ccc(-c3ccccc3F)cc2[C@H]2[C@H](CCN2C(=O)NC2CCCCC2)[C@H]1CO | 9.2 | -13.3 | .
Cc1noc(C)c1NC(=O)Nc1ccc2c(c1)C(=O)N(C)[C@@H]1CC[C@H](CC(=O)N[C@@H]3CCN(Cc4ccccc4)C3)O[C@H]1CO2 | -13.9 | -9.9 | 36.2
C[C@@H]1CN([C@@H](C)CO)C(=O)c2cc(NS(=O)(=O)c3ccc(F)cc3)ccc2O[C@@H](C)CCCCO[C@@H]1CN(C)C(=O)Nc1ccccc1 | 3.3 | -59.5 | 26.7
COc1ccc2c3c([nH]c2c1)[C@H](CO)N(C(=O)c1cccnc1)CC31CCN(C(=O)NC(C)C)CC1 | -7.6 | -10.1 | .
COc1ccccc1C(=O)Nc1ccc2c(c1)C(=O)N(C)[C@H]1CC[C@@H](CC(=O)NCCc3ccncc3)O[C@H]1CO2 | -6.0 | . | 7.5
Cc1ccccc1-c1ccc([C@H]2[C@@H](CO)N3CCCCN(C(=O)Nc4cccc(F)c4)C[C@H]23)cc1 | -97.9* | -38.1 | -27.8
C[C@@H]1CN([C@H](C)CO)S(=O)(=O)c2ccc(C#CC3CC3)cc2O[C@H]1CN(C)C(=O)c1ccncc1 | 1.7 | -50.1 | 92.7
CCC(=O)N1[C@H](CO)[C@H](c2ccc(-c3ccc(F)cc3)cc2)[C@@H]1CNC(C)=O | -2.5 | -73.0 | -4.1
O=C(Nc1ccc(F)cc1)Nc1ccc2c(c1)[C@@H]1C[C@@H](CC(=O)N3CCCCC3)O[C@H](CO)[C@@H]1O2 | 1.9 | -10.2 | 73.2
COc1ccc(NC(=O)N(C)C[C@H]2Oc3ccc(NC(=O)Nc4ccc(C(F)(F)F)cc4)cc3CC(=O)N([C@H](C)CO)C[C@@H]2C)cc1 | 11.1 | -88.1* | 35.0
C[C@@H]1CN([C@H](C)CO)C(=O)c2cc(NC(=O)NC3CCCCC3)ccc2O[C@@H](C)CCCCO[C@@H]1CN(C)S(=O)(=O)c1cccs1 | -5.5 | -84.3* | 89.5
C[C@@H]1CCCCO[C@@H](CN(C)S(=O)(=O)c2ccc(F)cc2)[C@H](C)CN([C@H](C)CO)C(=O)c2cc(NC(=O)Cc3ccccc3)ccc2O1 | 2.1 | -76.7 | 48.8
Cc1ccccc1-c1ccc([C@H]2[C@@H](CO)N3CCCCN(C(=O)Nc4cccc(F)c4)C[C@@H]23)cc1 | 10.4 | 22.6 | 87.1
O=C(C[C@H]1CC[C@@H]2[C@H](COC[C@H](O)CN2C(=O)Nc2ccc(Cl)c(Cl)c2)O1)NC1CCC1 | -99.2*! | . | -43.2
SMILES | C diff HTS | Pf Dd2 inh | Tcruzi prolif
CCCNC(=O)N1[C@H](CO)[C@@H]2c3ccccc3N(C(=O)NC(C)C)C[C@@H]21 | 2.8 | 0.6 | -22.7
O=C(Nc1ccccc1)N1CCCCN2[C@H](CO)[C@H](c3ccc(-c4ccccc4F)cc3)[C@H]2C1 | 60.5 | -32.6 | 94.6
C[C@H]1CN([C@@H](C)CO)C(=O)c2cc(NS(=O)(=O)c3ccccc3)ccc2O[C@H]1CN(C)C(=O)Nc1ccc(F)cc1 | -2.1 | 2.5 | 27.3
C[C@@H]1CN([C@@H](C)CO)S(=O)(=O)c2ccc(C#CCN(C)C)cc2O[C@@H]1CN(C)Cc1ccc(F)cc1 | -0.8 | -54.1 | 61.2
COc1ccc2c3c([nH]c2c1)[C@H](CO)N(C(=O)Nc1ccc(F)cc1)CC31CCN(S(=O)(=O)c2cccc(C)c2)CC1 | -1.2 | -82.6* | .
COc1ccc2c3c(n(C)c2c1)[C@@H](CO)N(C(=O)c1cccnc1)CC31CCN(C)CC1 | 1.5 | 26.3 | .
COc1ccc(CN2CC3(C2)CN(C(=O)CN(C)C)[C@@H](CO)c2[nH]c4cc(OC)ccc4c23)cc1 | 5.8 | -85.9* | .
COCC(=O)N(C)C[C@H]1Oc2ncc(C#Cc3cccnc3)cc2C(=O)N([C@@H](C)CO)C[C@H]1C | -0.4 | -9.8 | 66.0
C/C=C/c1ccc2c(c1)O[C@H](CN(C)C(=O)Nc1cccc(F)c1)[C@@H](C)CN([C@H](C)CO)S2(=O)=O | 4.2 | -11.4 | 80.3
CCS(=O)(=O)Nc1ccc2c(c1)C(=O)N(C)[C@@H]1CC[C@@H](CC(=O)OC)O[C@@H]1CO2 | -1.9 | -9.8 | -1.4
C[C@H](CO)N1C[C@H](C)[C@@H](CN(C)C(=O)Nc2cccc3ccccc23)Oc2ccc(NC(=O)Nc3ccc(C(F)(F)F)cc3)cc2CC1=O | 15.4 | -84.8* | 36.4
Cc1ccc(S(=O)(=O)N(C)C[C@@H]2OCCCC[C@H](C)Oc3ccc(NC(=O)c4ccccc4)cc3C(=O)N([C@@H](C)CO)C[C@H]2C)cc1 | . | -83.6* | 81.9
OC[C@H]1[C@H](c2ccc(-c3ccccc3F)cc2)[C@@H]2CN(Cc3cccnc3)CCCCN12 | 3.1 | -40.2 | 32.7
C[C@@H]1CN([C@H](C)CO)C(=O)c2cc(NC(=O)c3ccccc3)ccc2O[C@@H](C)CCCCO[C@H]1CN(C)S(=O)(=O)c1ccc(Cl)cc1 | -0.4 | -85.0* | 91.7
COc1ccc(C#Cc2ccc([C@@H]3[C@H](CO)N4CCCCN(C(=O)Nc5ccccc5F)C[C@@H]34)cc2)cc1 | 15.5 | -82.3* | 38.9
C[C@@H]1CCCCO[C@@H](CN(C)C(=O)Nc2ccc3c(c2)OCO3)[C@@H](C)CN([C@@H](C)CO)C(=O)c2cc(NC(=O)Cc3ccccc3)ccc2O1 | -0.2 | -83.5* | 32.3
C[C@@H]1CN([C@H](C)CO)C(=O)c2cccc(NC(=O)Nc3ccc4c(c3)OCO4)c2O[C@H]1CN(C)Cc1ccccc1 | 2.6 | -38.0 | 73.8
CO[C@@H]1CN(C)C(=O)c2cc(NC(=O)Nc3c(C)noc3C)ccc2OC[C@H](C)N(CC2CC2)C[C@@H]1C | . | -2.5 | 29.5
COc1ccc(CN2C[C@H](C)[C@@H](OC)CN(C)C(=O)c3ccc(NC(=O)C4CC4)cc3OC[C@@H]2C)cc1 | 2.6 | 11.4 | .
CCS(=O)(=O)N1CC2(C1)CN(S(=O)(=O)c1cccc(OC)c1)[C@@H](CO)c1[nH]c3cc(OC)ccc3c12 | 0.2 | -84.2* | .
